Results on eleven compounds are retold here after PubChem BioAssay (Tox21).

Structures are written as SMILES. Values without a mark were called inactive. Inconclusive results are not listed. Calls of active or inactive are those of the source. Calls come from the whole dose curve; as a rule, active = well fitted curve in the direction sought with a large enough effect in the repeat runs; inconclusive = weak or mixed curves; inactive = no such curve, though single readings can be large; an effect the other way counts as inactive or inconclusive.

The nature of experiment [1]: Human pregnane X receptor (PXR) small molecule agonists, qHTS cell viability counter screen (AID 1346977). Note: nearly all actives have a fitted effect of over 50% in size. Note: potency is the fitted concentration of half-maximal effect. In outline: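 PXR-Luc HepG2 cells (2,000/well, 5% charcoal-stripped FBS) preincubated 5 hr, then exposed to compounds 24 hr at 37 C. Viability read in the same wells by CellTiter-Fluor fluorescence, reagent added at 23 hr, 1 hr incubation.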
In general terms: Quantitative high-throughput screening tests each substance at several concentrations.

The nature of experiment [2]: Caspase-3/7 induction in HepG2 cells by small molecules, qHTS assay (AID 1346978). Note: nearly all actives have a fitted effect of over 15% in size. In outline: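 Wild-type HepG2 cells (2,000/well) were settled 5 h at 37 C, 5% CO2, then exposed to compounds in DMSO for 17 h. Caspase-3/7 activity was read by luminescence 30 min after adding Caspase-Glo 3/7 reagent at room temperature.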
Experiment [3] is described as follows: Caspase-3/7 induction in CHO-K1 cells by small molecules, qHTS cell viability counter screen (AID 1346979). Note: nearly all actives have a fitted effect of over 35% in size. Note: potency is the fitted concentration of half-maximal effect. In outline: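 Wild-type CHO-K1 cells (1,500/well) treated with compound after 5 h plating; after 16 h at 37C, viability read as CellTiter-Fluor fluorescence following 1 h reagent incubation, in the same wells as the caspase read.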
Experiment [4] can be described thus: Caspase-3/7 induction in CHO-K1 cells by small molecules, qHTS assay (AID 1346980). Note: nearly all actives have a fitted effect of over 15% in size. In outline: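 Wild-type cells were seeded at 1,500 per well and settled 5 hr at 37 C, 5% CO2, then exposed to DMSO-dissolved compounds for 17 hr. Caspase-Glo 3/7 reagent was added, and luminescence was read after 30min at room temperature.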
Experiment [5] concerns the target Nuclear receptor subfamily 1 group I member 2 (Homo sapiens) (UniProt O75469). The experiment is described as follows: Human pregnane X receptor (PXR) small molecule agonists, qHTS assay (AID 1346982). Note: nearly all actives have a fitted effect of over 35% in size. Note: potency is the fitted concentration of half-maximal effect. In outline: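 Agonist mode: luminescence from ONE-Glo after 24 h compound exposure at 37C in HepG2 cells carrying hPXR-responsive CYP3A4 luciferase, plated in charcoal-stripped serum medium 5 h beforehand.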

The target of experiment [6] is Cytochrome P450 2D6 (Homo sapiens) (UniProt P10635). Put plainly: Cytochrome P450 Family 2 Subfamily D Member 6 (CYP2D6) small molecule antagonists: luciferase reporter qHTS assay (AID 1671196). For activity change, negative = inhibition: series mostly up to about 120 µM. Note: nearly all actives have a fitted effect of over 50% in size. Note: potency is the fitted concentration of half-maximal effect. In outline:
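CYP2D6 activity was followed as luminescence from its luciferin product after a 1 h NADPH-driven reaction at room temperature. Enzyme-substrate mix and compound were pre-incubated for 10 min, and the signal was read 20 min after adding detection reagent.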

Experiment [7] deals with Cytochrome P450 2C19 (Homo sapiens) (UniProt P33261). The experiment is described as follows: Cytochrome P450 Family 2 Subfamily C Member 19 (CYP2C19) small molecule antagonists: luciferase reporter qHTS assay (AID 1671197). For activity change, negative = inhibition: series mostly up to about 120 µM. Note: nearly all actives have a fitted effect of over 65% in size. Note: potency is the fitted concentration of half-maximal effect. In outline: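 Quantitative high-throughput screen of the Tox21 library using CYP2C19 with proluciferin substrate. Reaction: NADPH regeneration, 37C, 1 h, after 10 min compound preincubation at room temperature. Readout: luminescence.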
Background: In a reporter assay the amount or activity of a reporter protein is the signal.

Experiment [8] deals with Cytochrome P450 2C9 (Homo sapiens) (UniProt P11712). The experiment is described as follows: Cytochrome P450 Family 2 Subfamily C Member 9 (CYP2C9) small molecule antagonists: luciferase reporter qHTS assay (AID 1671198). For activity change, negative = inhibition: series mostly up to about 120 µM. Note: nearly all actives have a fitted effect of over 50% in size. Note: potency is the fitted concentration of half-maximal effect. In outline: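 CYP2C9 activity was measured with a P450-Glo proluciferin substrate. Enzyme–substrate mix was held with compound for 10 min at room temperature, then NADPH regeneration solution was added for 1 h at 37C. Luciferin product was read as luminescence.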

For experiment [9], the target named is Cytochrome P450 3A4 (Homo sapiens) (UniProt P08684). Put plainly: Cytochrome P450 Family 3 Subfamily A Member 4 (CYP3A4) small molecule antagonists: luciferase reporter qHTS assay (AID 1671201). Note: series mostly up to about 120 µM; nearly all actives have a fitted effect of over 50% in size. In outline:
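P450-Glo CYP3A4 luminescent assay: compounds preincubated 10 min at room temperature with enzyme and proluciferin substrate, NADPH regeneration added, 1 h room-temperature reaction, stopped with luciferin detection reagent; luminescence read after 20 min. Ketoconazole positive control.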

The target of experiment [10] is Nuclear receptor subfamily 1 group I member 2 (Rattus norvegicus) (UniProt Q9R1A7). Put plainly: Rat pregnane X receptor (rPXR) activation by small molecules, qHTS assay (AID 1346983). Note: nearly all actives have a fitted effect of over 20% in size. Note: potency is the fitted concentration of half-maximal effect. The note with it: rPXR luciferase reporter cells, One-Glo luminescence, 24 h; max activation: active compounds read high. In outline:
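Cell-based rPXR luciferase reporter assay, 2,000 cells per well, rested 5hr at 37 C before compound addition in DMSO, then 24 hr at 37 C. One-Glo reagent was added and luminescence read after 30 min at room temperature.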

Experiment [11] concerns the target Nuclear receptor subfamily 1 group I member 2 (Homo sapiens) (UniProt O75469). Put plainly: Human pregnane X receptor (PXR) activation by small molecules, qHTS assay (AID 1346985). Note: nearly all actives have a fitted effect of over 40% in size. Note: potency is the fitted concentration of half-maximal effect. In outline: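 DPX-2 cells (HepG2 co-transfected with a PXR response element and a CYP3A4-promoter luciferase construct) were seeded at 2,000 per well, rested 5 hr at 37C, then exposed to DMSO-dissolved compounds for 24 hr. Activation was read as luciferase luminescence.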

In experiment [12] the target is Cytochrome P450 1A2 (Homo sapiens) (UniProt P05177). Put plainly: Cytochrome P450 Family 1 Subfamily A Member 2 (CYP1A2) small molecule antagonists: luciferase reporter qHTS assay (AID 1671199). For activity change, negative = inhibition: series mostly up to about 120 µM. Note: nearly all actives have a fitted effect of over 50% in size. Note: potency is the fitted concentration of half-maximal effect. In outline:
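Luminescence from luciferin formed by CYP1A2 from a proluciferin substrate, read 20 min after detection reagent. Compound was pre-incubated 10 min with enzyme-substrate, and reaction started with NADPH regeneration solution for 1 h at room temperature; furafylline control.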

A short description of experiment [13]: Caspase-3/7 induction in HepG2 cells by small molecules, qHTS cell viability counter screen (AID 1346981). Note: series mostly up to about 92 µM; nearly all actives have a fitted effect of over 30% in size. In outline:
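CellTiter-Fluor fluorescence measured viability in the same wells used for Caspase-Glo 3/7. HepG2 (wild type) at 2,000 cells/well were pre-incubated 5 hr, dosed, and given reagent at 16 hr, with 1 hr further at 37C.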

Experiment [14] has as its target Voltage-gated inwardly rectifying potassium channel KCNH2 (Homo sapiens) (UniProt Q12809). Put plainly: Human Ether-a-go-go-Related Gene (hERG) channel small molecule antagonists: fluorescence cell-based qHTS assay (AID 1671200). In outline:
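hERG-U2OS cells plated overnight at 37 C, loaded with FluxOR II dye 1 h at RT in dark; after 10 min, thallium stimulus added. Fluorescence (480/540 nm) read kinetically for 2 min at 1 s intervals.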

Experiment [15] deals with Nuclear receptor subfamily 1 group I member 2 (Homo sapiens) (UniProt O75469). The experiment is described as follows: CYP3A4 induction through human pregnane X receptor (PXR) by small molecules, qHTS assay (AID 1346984). Note: nearly all actives have a fitted effect of over 40% in size. In outline: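 Read-out is luminescence after One-Glo addition, following a 3 hr, 37C incubation with Luciferin-IPA CYP3A4 substrate (3uM final). Before that, compounds were on DPX-2 cells (HepG2 co-transfected with PXR element plus CYP3A4-promoter luciferase) for 24 hr at 37C.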
% is set by controls: 0 for no effect and ±100 for the full control effect.

Chain of Cytochrome P450 1A2 (Homo sapiens) (P05177 whole entry, looked up): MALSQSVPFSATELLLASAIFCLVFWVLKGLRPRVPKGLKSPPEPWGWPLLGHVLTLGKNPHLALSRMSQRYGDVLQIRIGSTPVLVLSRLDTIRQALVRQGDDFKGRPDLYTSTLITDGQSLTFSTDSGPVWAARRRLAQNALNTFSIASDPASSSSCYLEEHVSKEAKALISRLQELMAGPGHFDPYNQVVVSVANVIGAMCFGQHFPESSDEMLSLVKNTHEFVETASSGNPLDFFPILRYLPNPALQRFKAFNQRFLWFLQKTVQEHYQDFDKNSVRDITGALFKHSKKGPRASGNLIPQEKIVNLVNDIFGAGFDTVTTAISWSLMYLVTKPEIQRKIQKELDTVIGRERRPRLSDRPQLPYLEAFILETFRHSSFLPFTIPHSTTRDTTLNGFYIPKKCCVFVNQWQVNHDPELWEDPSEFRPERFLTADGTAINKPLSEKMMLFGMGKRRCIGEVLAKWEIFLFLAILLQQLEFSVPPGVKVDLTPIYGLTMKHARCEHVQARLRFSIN
Chain of Nuclear receptor subfamily 1 group I member 2 (Rattus norvegicus) (Q9R1A7 whole entry, looked up): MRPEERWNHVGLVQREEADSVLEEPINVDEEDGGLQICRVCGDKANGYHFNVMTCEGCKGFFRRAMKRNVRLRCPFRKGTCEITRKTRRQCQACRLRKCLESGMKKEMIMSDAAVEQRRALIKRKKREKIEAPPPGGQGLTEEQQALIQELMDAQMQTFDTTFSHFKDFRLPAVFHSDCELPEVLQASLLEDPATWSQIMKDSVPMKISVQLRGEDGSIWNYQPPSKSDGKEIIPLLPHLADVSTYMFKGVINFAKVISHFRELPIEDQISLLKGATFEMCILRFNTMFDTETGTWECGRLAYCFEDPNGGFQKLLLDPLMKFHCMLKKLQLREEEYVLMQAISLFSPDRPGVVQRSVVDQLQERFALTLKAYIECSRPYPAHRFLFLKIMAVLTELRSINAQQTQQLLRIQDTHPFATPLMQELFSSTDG
Chain of Nuclear receptor subfamily 1 group I member 2 (Homo sapiens) (O75469 whole entry, looked up): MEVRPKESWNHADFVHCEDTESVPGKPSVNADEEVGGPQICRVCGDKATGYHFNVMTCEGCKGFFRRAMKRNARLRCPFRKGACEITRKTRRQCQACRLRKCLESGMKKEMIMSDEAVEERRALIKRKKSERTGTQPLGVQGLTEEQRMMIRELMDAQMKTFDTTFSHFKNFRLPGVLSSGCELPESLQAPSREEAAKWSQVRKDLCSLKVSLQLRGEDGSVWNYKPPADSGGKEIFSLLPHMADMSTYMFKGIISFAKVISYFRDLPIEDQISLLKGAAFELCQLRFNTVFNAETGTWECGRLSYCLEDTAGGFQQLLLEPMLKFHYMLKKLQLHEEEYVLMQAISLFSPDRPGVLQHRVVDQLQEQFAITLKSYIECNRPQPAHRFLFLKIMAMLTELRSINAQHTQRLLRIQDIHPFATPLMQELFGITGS
Chain of Cytochrome P450 3A4 (Homo sapiens) (P08684 whole entry, looked up): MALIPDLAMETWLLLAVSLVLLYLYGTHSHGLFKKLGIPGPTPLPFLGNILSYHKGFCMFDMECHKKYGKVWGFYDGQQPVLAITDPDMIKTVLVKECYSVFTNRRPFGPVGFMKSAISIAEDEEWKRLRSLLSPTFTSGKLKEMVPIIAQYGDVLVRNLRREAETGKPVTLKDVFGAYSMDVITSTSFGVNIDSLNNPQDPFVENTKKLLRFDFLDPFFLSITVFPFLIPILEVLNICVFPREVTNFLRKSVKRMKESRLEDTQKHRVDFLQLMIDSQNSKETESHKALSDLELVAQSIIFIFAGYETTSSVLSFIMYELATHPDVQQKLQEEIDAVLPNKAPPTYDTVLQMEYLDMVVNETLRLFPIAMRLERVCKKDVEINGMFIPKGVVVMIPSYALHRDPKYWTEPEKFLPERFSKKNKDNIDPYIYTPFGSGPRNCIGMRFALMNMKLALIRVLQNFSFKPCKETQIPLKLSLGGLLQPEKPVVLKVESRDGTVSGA
Chain of Cytochrome P450 2C19 (Homo sapiens) (P33261 whole entry, looked up): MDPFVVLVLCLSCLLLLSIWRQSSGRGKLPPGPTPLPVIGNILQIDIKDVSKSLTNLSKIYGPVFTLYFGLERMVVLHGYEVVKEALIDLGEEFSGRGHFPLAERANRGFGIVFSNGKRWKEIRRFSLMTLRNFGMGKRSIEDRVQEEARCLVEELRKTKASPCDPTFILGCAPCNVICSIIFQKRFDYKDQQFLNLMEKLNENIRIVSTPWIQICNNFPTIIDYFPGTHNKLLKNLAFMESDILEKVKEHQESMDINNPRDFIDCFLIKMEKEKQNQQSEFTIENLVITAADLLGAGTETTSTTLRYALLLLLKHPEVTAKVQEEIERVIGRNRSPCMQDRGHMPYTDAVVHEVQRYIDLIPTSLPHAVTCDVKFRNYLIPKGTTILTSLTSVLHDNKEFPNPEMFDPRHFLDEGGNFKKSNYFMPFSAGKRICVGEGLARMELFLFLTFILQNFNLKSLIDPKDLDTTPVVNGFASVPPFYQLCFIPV
Chain of Cytochrome P450 2D6 (Homo sapiens) (P10635 whole entry, looked up): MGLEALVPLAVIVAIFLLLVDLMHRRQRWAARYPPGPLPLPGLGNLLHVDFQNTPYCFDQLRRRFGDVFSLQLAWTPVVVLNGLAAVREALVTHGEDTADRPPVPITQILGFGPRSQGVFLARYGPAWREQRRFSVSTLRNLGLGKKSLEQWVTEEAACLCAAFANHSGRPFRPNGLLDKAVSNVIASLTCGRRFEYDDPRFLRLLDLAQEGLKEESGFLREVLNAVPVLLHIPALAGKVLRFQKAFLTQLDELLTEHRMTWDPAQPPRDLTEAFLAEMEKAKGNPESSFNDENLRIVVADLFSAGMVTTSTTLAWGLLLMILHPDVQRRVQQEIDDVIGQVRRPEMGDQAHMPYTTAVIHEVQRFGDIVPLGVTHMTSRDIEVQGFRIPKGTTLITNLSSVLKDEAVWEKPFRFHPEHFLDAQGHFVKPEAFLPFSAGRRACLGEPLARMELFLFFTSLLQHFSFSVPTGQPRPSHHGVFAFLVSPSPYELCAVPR
Chain of Voltage-gated inwardly rectifying potassium channel KCNH2 (Homo sapiens) (Q12809 whole entry, looked up): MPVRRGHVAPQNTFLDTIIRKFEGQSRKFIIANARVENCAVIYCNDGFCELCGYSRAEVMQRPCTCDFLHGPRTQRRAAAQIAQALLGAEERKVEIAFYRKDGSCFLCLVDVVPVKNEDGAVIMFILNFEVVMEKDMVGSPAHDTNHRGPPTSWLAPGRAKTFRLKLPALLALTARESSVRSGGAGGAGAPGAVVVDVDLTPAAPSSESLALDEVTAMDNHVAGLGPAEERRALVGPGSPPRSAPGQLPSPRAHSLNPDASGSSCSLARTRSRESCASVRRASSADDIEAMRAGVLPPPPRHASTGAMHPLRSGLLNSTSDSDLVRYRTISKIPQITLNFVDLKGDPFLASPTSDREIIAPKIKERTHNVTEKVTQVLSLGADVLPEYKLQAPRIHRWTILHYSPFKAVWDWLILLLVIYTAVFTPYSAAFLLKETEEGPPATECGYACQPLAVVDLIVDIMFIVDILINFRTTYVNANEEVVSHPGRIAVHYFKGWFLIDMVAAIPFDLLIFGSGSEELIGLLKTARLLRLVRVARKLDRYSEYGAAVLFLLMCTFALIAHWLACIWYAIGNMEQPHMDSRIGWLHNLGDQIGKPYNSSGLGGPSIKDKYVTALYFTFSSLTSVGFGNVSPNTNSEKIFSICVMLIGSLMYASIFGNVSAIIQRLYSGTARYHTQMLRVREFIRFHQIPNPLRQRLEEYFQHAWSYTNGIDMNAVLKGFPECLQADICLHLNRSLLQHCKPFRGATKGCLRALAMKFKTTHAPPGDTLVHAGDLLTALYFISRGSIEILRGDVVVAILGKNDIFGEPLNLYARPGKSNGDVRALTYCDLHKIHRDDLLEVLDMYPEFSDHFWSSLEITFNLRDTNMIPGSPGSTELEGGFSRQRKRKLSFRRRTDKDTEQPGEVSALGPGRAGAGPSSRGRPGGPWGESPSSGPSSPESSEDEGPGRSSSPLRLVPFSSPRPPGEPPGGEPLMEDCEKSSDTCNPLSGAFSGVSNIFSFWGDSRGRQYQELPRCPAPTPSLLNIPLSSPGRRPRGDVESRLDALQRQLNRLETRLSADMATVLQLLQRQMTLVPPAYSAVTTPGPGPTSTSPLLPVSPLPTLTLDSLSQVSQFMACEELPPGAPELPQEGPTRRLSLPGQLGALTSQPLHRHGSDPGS
Chain of Cytochrome P450 2C9 (Homo sapiens) (P11712 whole entry, looked up): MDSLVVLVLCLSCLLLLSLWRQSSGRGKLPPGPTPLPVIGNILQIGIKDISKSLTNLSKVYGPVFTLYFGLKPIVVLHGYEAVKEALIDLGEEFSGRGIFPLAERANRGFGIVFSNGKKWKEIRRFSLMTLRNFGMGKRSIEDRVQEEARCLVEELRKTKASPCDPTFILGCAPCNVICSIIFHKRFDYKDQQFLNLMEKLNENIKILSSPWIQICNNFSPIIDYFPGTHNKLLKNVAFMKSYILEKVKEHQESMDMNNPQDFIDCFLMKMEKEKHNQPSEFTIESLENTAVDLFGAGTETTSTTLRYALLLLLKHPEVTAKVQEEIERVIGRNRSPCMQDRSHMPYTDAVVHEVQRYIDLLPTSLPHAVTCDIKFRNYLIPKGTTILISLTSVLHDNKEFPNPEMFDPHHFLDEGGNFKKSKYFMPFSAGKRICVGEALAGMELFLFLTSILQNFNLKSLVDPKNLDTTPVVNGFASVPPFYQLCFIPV

As to `OCCNCc1ccccc1`, the Potency entry in experiment [1], in experiment [2], in experiment [3], in [4], in [5] and in [8] was “inactive” each time. Further, the Potency result in [9] was “inactive”. The Potency in experiment [6] was 35.6 µM (active); in experiment [7] it was 44.8 µM (active).
For the compound `C#CCN(C)CCCOc1ccc(Cl)cc1Cl`, the Potency entry in [1], in experiment [2], in experiment [3], in [4] and in experiment [11] was “inactive” throughout. Moreover, the Potency is 29.8 µM (active) in experiment [5]; 1.55 µM (active) in [6]; 3.89 µM (active) in [7]; 17.4 µM (active) in [8]; 1.82 µM (active) in experiment [12]. Further, the max activation in experiment [10] is -1.33%.
As to `OCCN1CCN(CCCN2c3ccccc3C=Cc3ccccc32)CC1`, the Potency in experiment [1] is 23.7 µM (active); in [5], 6.68 µM (active); in experiment [11], 10 µM (active); in experiment [6], 13.8 µM (active). Also, the Potency result in [2], in experiment [3], in experiment [4], in [7], in [8] and in experiment [12] was “inactive” each time. Moreover, in [10], the max activation is -15.2%.
For the compound `Cc1cc(N)c2cc(NC(=O)Nc3ccc4nc(C)cc(N)c4c3)ccc2n1`, the Potency entry in [1], in experiment [2], in [3], in experiment [4], in experiment [13] and in experiment [14] was “inactive” each time.
Regarding `C/C(=C(\CCOP(=O)(O)O)SC(=O)c1ccccc1)N(C=O)Cc1cnc(C)nc1N`, the activity change, negative = cytotoxicity in experiment [1] was 10.5% [at 8.39 µM]; in [3], 2.5% [at 8.39 µM]; in experiment [13], 6.79% [at 8.39 µM]. The caspase activation in [2] is 0.0207% [at 8.39 µM]. Further, the caspase-3/7 activation in experiment [4] is -0.786% [at 8.39 µM]. Also, the activity change, negative = inhibition in experiment [14] was 1.89% [at 6.97 µM].
On to `C=CCOC(=O)CCC1CCCCC1`, for which the Potency entry in experiment [1], in [2], in experiment [3], in [4], in experiment [6] and in [8] was “inactive” in each case. Besides, the Potency entry in [12], in experiment [14] and in [9] was “inactive” each time.
For `CCCCC1=NC2(CCCC2)C(=O)N1Cc1ccc(-c2ccccc2-c2nn[nH]n2)cc1`, the Potency entry in experiment [1], in experiment [2], in [4], in [5], in [15] and in experiment [11] was “inactive” each time. Besides, the Potency result in experiment [6], in experiment [7], in experiment [12] and in experiment [14] was “inactive” each time. Besides, the Potency in [3] is 29.8 µM (active); in [8] it was 17.4 µM (active). In addition, the max activation in experiment [10] was -1.35%.
Take `CCC(=O)O[C@]1(C(=O)CCl)[C@@H](C)C[C@H]2[C@@H]3CCC4=CC(=O)C=C[C@]4(C)[C@@]3(F)[C@@H](O)C[C@@]21C`: the Potency result in experiment [1], in [2], in experiment [3], in experiment [4], in experiment [12] and in [14] was “inactive” throughout. Besides, the Potency in experiment [10] was 2.24 µM (active); in [6] it was 15.5 µM (active); in experiment [8], 30.9 µM (active).
Regarding `Cc1ccc(C(C)OC(=O)C2(C)CCC(C(=O)O)C2(C)C)cc1` (configuration not stated), the Potency entry in experiment [1], in [2], in experiment [3], in experiment [4], in experiment [5] and in experiment [6] was “inactive” each time. In addition, the Potency result in experiment [7], in [12], in experiment [14] and in experiment [9] was “inactive” in each case.
As to `Nc1ccccc1S(=O)(=O)c1ccccc1`, the Potency result in [1], in experiment [2], in experiment [3], in experiment [4], in experiment [7] and in [8] was “inactive” in each case. The Potency result in experiment [14] is “inactive”.
In the case of `C[C@@H]1C[C@H]2O[C@@]3(O[C@@H]2C(C)(C)O)[C@H](O)[C@@]2(C)[C@@H]4CC[C@H]5C(C)(C)[C@@H](O[C@@H]6OC[C@@H](O)[C@H](O)[C@H]6O)CC[C@@]56C[C@@]46CC[C@]2(C)[C@@H]13`, the Potency entry in experiment [1], in experiment [2], in experiment [3], in experiment [4], in [13] and in experiment [14] was “inactive” each time.
